proKLK7 act – proKLK7 zymogen activators, primary screen, biochemical, fluorescence intensity; purified proKLK7, EDANS-DABCYL substrate fluorescence; 100% is mature enzyme control, 0% vehicle; 370,000 compounds, 0.9% hits; Kallikrein-7 (Homo sapiens), P49862; AID 652039, 2013; activation, % at 7 µM;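 active = activation above the mean of all tested compounds plus 3 SD, computed per campaign excluding outliers beyond control limits, cut at about 13% in these data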
ADAM10 inh – human ADAM10 inhibitors, primary screen, biochemical, QFRET, HTS | inhibition, % at 7 µM | recombinant ADAM10, EDANS/DABCYL FRET peptide cleavage, 3 h | 370,000 compounds, 0.62% hits | Disintegrin and metalloproteinase domain-containing protein 10 (Homo sapiens), O14672 | AID 720582, 2013;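 active = inhibition above a per-campaign cutoff equal to the mean of compounds falling between control-based bounds plus 3 SD, cut at about 20% in these data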
Target sequence (O14672 214-748 limits assumed): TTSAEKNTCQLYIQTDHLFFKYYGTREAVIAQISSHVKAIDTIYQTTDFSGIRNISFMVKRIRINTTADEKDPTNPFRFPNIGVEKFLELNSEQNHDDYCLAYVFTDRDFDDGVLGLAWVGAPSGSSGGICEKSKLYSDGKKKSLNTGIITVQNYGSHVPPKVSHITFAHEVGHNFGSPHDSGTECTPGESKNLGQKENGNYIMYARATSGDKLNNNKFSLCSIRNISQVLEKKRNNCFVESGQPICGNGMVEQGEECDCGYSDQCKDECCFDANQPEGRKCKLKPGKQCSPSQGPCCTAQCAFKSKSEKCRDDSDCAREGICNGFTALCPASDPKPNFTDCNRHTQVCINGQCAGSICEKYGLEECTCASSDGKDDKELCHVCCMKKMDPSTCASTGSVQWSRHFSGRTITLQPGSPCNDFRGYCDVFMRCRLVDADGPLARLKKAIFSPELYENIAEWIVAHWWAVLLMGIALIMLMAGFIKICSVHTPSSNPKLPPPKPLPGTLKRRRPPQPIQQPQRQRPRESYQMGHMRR
sPLA2-III inh – human group III sPLA2 inhibitors, primary screen, biochemical, QFRET, BODIPY PC-A2 liposome substrate | Group 3 secretory phospholipase A2 (Homo sapiens), Q9NZ20 | inhibition, % at 12.2 µM | QFRET BODIPY PC-A2 liposome hydrolysis, fluorescence | 370,000 compounds, 0.56% hits;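 active = inhibition above mean plus 3 SD of compounds lying within the high and low control bounds, cut at about 19% in these data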
ADAM17 inh – ADAM17 inhibitors, primary screen, biochemical, QFRET | Disintegrin and metalloproteinase domain-containing protein 17 (Homo sapiens), P78536 | recombinant ADAM17, EDANS/DABCYL FRET peptide cleavage | inhibition, % at 6.95 µM | 370,000 compounds, 0.83% hits;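 active = inhibition above the mean of compounds lying between control limits plus 3 SD, set per campaign, cut at about 8.5% in these data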
NRP1-CendR mod – modulators of CendR peptide binding to NRP-1, primary screen, biochemical, fluorescence polarization, uHTS | FAM-RPARPAR peptide binding to NRP-1 | 360,000 compounds, 0.85% hits | inhibition, % at 25 µM;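 active = inhibition or corrected inhibition above about 18%, plus a signal ratio from 0.5 to 1.5, limit read from the data, passing the limit was not always enough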
ADAM10 counter – ADAM10 inhibitors, counter-screen for ADAM17 exosite inhibitor project, biochemical, FRET, human ADAM10; recombinant ADAM10, EDANS/DABCYL FRET peptide cleavage, 3 h; AID 743256, 2014; shares compounds with ADAM17 inh; 2,900 compounds, 47% hits; inhibition, % at 6.95 µM;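 active = mean inhibition over the triplicate runs exceeds the activity threshold set in the earlier primary screen, cut at about 20% in these data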
ADAM17 confirm – ADAM17 inhibitors, hit retest, confirmation, biochemical, QFRET peptide cleavage; inhibition, % at 6.95 µM; recombinant ADAM17, EDANS/DABCYL QFRET peptide cleavage; shares compounds with ADAM17 inh; 2,900 compounds, 65% hits;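 active = mean inhibition across replicates above the hit cutoff set in the primary screen, cut at about 8.5% in these data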
Large screens that a line does not name were inactive (follow-up assays come after a bar, where shown); ! = not confirmed by another sample. Rows were chosen to be rich in hits. Some 3.4% of all compounds tested hit in one or more screens of this group.

CCOC(=O)[C@]12CCC=C1N(Cc1ccc(Cl)cc1Cl)C(=O)[C@H](CC(=O)NCc1cccc3ccccc13)C2	none
CC(C)(C)C(=O)OC12CCCN(C1)/C(=C/c1cccnc1)C2 (centres undefined)	none (no result: NRP1-CendR mod)
COC(=O)[C@]12C[C@H](CC(=O)NCc3cccc4ccccc34)C(=O)N(CCc3ccc(OC)c(OC)c3)C1=C[C@H](C(C)C)O[C@@H]2C1CC1	none (no result: NRP1-CendR mod)
c1nc(NCc2ccc3c(c2)OCO3)c2cc(-c3ccoc3)ccc2n1	ADAM17 inh 9.9 | ADAM10 counter inactive | ADAM17 confirm inactive
COc1cc2c(cc1OC)C1c3ccc(OC)c(OC)c3OCC1(O)C2 (centres undefined)	none
CCC(=O)N1CCc2cc(Br)cc(S(=O)(=O)N(C)c3ccc(OC)cc3OC)c21	ADAM17 inh 10 | ADAM10 counter inactive | ADAM17 confirm inactive
O=C1C[C@@H](c2ccccc2)N=C2N(Cc3ccc4c(c3)OCO4)C/C(=C/c3ccccc3)N12	none (no result: NRP1-CendR mod)
CCNC(=O)C(=O)NCC1OCCCN1S(=O)(=O)c1ccc(F)cc1C (centres undefined)	none
Cc1ccc(NS(=O)(=O)c2ccc(C3CCCCC3)cc2)cc1	ADAM17 inh 8.9 | ADAM10 counter 38 | ADAM17 confirm 18
CCOc1ccccc1NC(=O)C(OC(=O)c1ccc(CC)cc1)c1ccccc1 (centres undefined)	none
S=c1[nH]nc(COc2ccc(Cl)cc2)n1C1CCCCC1	ADAM17 inh 11 | ADAM10 counter inactive | ADAM17 confirm inactive
Cc1cccc(N2CCN(S(=O)(=O)c3ccc4c(c3)C(C)(C)C(=O)N4C)CC2C)c1 (centres undefined)	none
CC(C)C[C@H]1CN([C@@H](Cc2ccc(O)cc2)CN2CCC[C@@H]2CN2C(=S)NC[C@@H]2Cc2ccccc2)C(=S)N1CCc1ccccc1	ADAM17 inh 8.9 | ADAM10 counter 34 | ADAM17 confirm 20
COc1cccc(NC(=O)c2csc3c2CCCC3)c1	ADAM17 inh 13 | ADAM10 counter inactive | ADAM17 confirm inactive
O=C(O)c1ccccc1C(=O)Nc1cc(C(F)(F)F)ccc1N1CCCC1	ADAM17 inh 10 | ADAM10 counter inactive | ADAM17 confirm inactive
COC(=O)C1CN(CC(C)C)CCS(=O)(=O)N1Cc1ccc(C(F)(F)F)cc1 (centres undefined)	none (no result: NRP1-CendR mod)
COC(=O)[C@]12C[C@H](CC(=O)N3CCN(C(=O)c4ccco4)CC3)C(=O)N(Cc3cccc4ccccc34)C1=C[C@H](C(C)(C)C)O[C@@H]2C	none (no result: NRP1-CendR mod)
COc1ccc(-c2cc(C(=O)NC3CCCC3)c3ccccc3n2)cc1	none
CCOC(=O)c1sc(NC(=O)Nc2ccccc2)cc1C	ADAM17 inh 9.2 | ADAM10 counter inactive | ADAM17 confirm inactive
COC(=O)[C@]12C[C@H](CC(=O)NCCc3ccccc3OC)C(=O)N(Cc3ccc4c(c3)OCO4)C1=C[C@H](C(C)C)O[C@@H]2C1CC1	none (no result: NRP1-CendR mod)
CCCCC(CC)C(=O)Oc1ccc(O)c(C(C)(C)C)c1 (centres undefined)	ADAM17 inh 12 | ADAM10 counter inactive | ADAM17 confirm inactive
COc1cc([N+](=O)[O-])ccc1NC(=O)Cc1ccccc1	none
CCC(=O)c1ccc(OCC(=O)OCC(=O)NC2CCCCCCC2)cc1	ADAM17 inh 9.5 | ADAM10 counter inactive | ADAM17 confirm 8.8
CN1CCN(c2ccc3c(c2)Oc2ccccc2CN(Cc2cn(Cc4ccc(C(F)(F)F)cc4)nn2)S3(=O)=O)CC1	none (no result: NRP1-CendR mod)
CC1(Cc2ccc(F)cc2)C(=O)Nc2ccc(S(=O)(=O)NC3CCCCC3)cc21 (centres undefined)	ADAM17 inh 9.1 | ADAM10 counter inactive | ADAM17 confirm inactive
COc1ccccc1NS(=O)(=O)c1cc(NC(=O)CNC(=O)c2ccccc2)ccc1C	ADAM17 inh 9.1 | ADAM10 counter inactive | ADAM17 confirm inactive
O=C(Nc1ccccc1C(F)(F)F)OCCCN1CCC2(CCC(c3ccccc3)CC2)C1=O (centres undefined)	none (no result: NRP1-CendR mod)
Cc1cccnc1NC(=O)c1ccc(Br)o1	ADAM17 inh 8.6 | ADAM10 counter inactive | ADAM17 confirm inactive
Cc1cnn(CCC(=O)NNC(=S)Nc2ccccc2)c1	ADAM17 inh 12 | ADAM10 counter inactive | ADAM17 confirm inactive
O=C(Nc1ccc(Cl)cc1)Nc1nnc(-c2ccncc2)s1	none
COc1ccc(CCC(=O)NNC(=O)c2cc(Cl)ccc2OC)cc1OC	none
CC(C)C[C@H]1CNC(=S)N1C[C@H]1CCCN1C[C@H](Cc1ccc(O)cc1)N1C[C@H](Cc2ccc(O)cc2)N(CCc2ccccc2)C1=S	none
COc1ccc(NS(=O)(=O)c2cc(NC(=O)CCSc3ccccc3)ccc2OC)cc1	ADAM17 inh 10 | ADAM10 counter 42 | ADAM17 confirm 22
CC(COc1ccc([N+](=O)[O-])cc1Cl)CN1CCC(C(O)(c2ccccc2)c2ccccc2)CC1 (centres undefined)	none (no result: NRP1-CendR mod)
CN1CCS/C1=C/C=C1\SC(=S)N(CC(=O)O)C1=O	ADAM17 inh 8.9 | ADAM10 counter 27 | ADAM17 confirm 13
C[N+]1=C(N)NC2=C3CCCCC3n3c(=O)n(-c4ccccc4)c(=O)n3C2C1 (centres undefined)	none (no result: NRP1-CendR mod)
CNS(=O)(=O)c1ccc(C(=O)NCC(=O)NCCC(c2ccccc2)c2ccccc2)cc1	ADAM17 inh 9.7 | ADAM10 counter inactive | ADAM17 confirm inactive
C=CCNC(=O)NCC1CCN(Cc2ccc(OC)cc2)CC1	none (no result: NRP1-CendR mod)
CC(=O)N(C)c1ccc(N=Nc2ccc3ncccc3c2)cc1	ADAM17 inh 9.6 | ADAM10 counter inactive | ADAM17 confirm inactive
O=C(NC(CSCc1ccccc1)C(=O)N/N=C/c1ccc(O)cc1O)c1ccc([N+](=O)[O-])cc1 (centres undefined)	ADAM17 inh 14 | ADAM10 counter inactive | ADAM17 confirm 17
O=C(NC(=S)NCCN1CCOCC1)c1ccccc1Cl	none
CC(C)(C)OC(=O)NCCCCCNC(=O)c1nc[nH]c1C(=O)N1CCc2ccccc2C1	none
COc1ccc(-c2cc3ccccc3n2CC(O)CN2CCCCC2)cc1 (centres undefined)	none
COCC(=O)N(C[C@H]1[C@H](c2ccccc2)[C@@H](CO)N1C(=O)NC(C)C)C(C)C	none (no result: NRP1-CendR mod)

Compound activity deposited in PubChem BioAssay by several laboratories.
